Inconclusive results are not listed. Calls of active or inactive are those of the source. Unless noted, the call rests on the fitted dose curve.
Assays:
[1] = qHTS assay to identify small molecule antagonists of the sonic hedgehog signaling (Shh) pathway (AID 1259369); further: nearly all actives have a fitted effect of over 45% in size; further: potency means the concentration at half of the fitted maximal effect
Method in brief: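 Antagonist mode: compound added to 3T3 Gli1-Luc cells followed by conditioned-medium stimulation, 24 h at 37 C, 5% CO2. Inhibition taken as loss of Gli1-driven luciferase luminescence.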

[2] = qHTS assay to identify small molecule agonists of the androgen receptor (AR) signaling pathway in the presence of an antagonist - cell viability counter screen (AID 1259379; active means well fitted curve in the direction sought with a large enough effect in the repeat runs; an effect the other way counts as inactive or inconclusive; further: nearly all actives have a fitted effect of over 25% in size; further: potency means the concentration at half of the fitted maximal effect)
Method in brief: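 Cytotoxicity counter-screen run in the same wells as the nilutamide-challenged (3.0 µM final) AR agonist assay in MDA-kb2 cells. Compounds tested at 15 concentrations for 16 h, 37 °C without CO2; CellTiter-Fluor fluorescence read.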

[3] = qHTS assay to identify small molecule agonists of the estrogen receptor beta (ER-beta) signaling pathway - cell viability counter screen (AID 1259380; active means well fitted curve in the direction sought with a large enough effect in the repeat runs; an effect the other way counts as inactive or inconclusive; further: nearly all actives have a fitted effect of over 30% in size; further: potency means the concentration at half of the fitted maximal effect)
Method in brief: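 Cell viability counter screen: CellTiter-Glo luminescence (30 min, room temperature) measured in the same wells as the beta-lactamase readout, after 16 hr compound exposure at 37C of ER-beta-bla HEK293T cells in 2% charcoal-stripped FBS medium.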

[4] = target: Androgen receptor (Homo sapiens) (UniProt P10275); experiment: qHTS assay to identify small molecule agonists of the androgen receptor (AR) signaling pathway in the presence of an antagonist (AID 1259381); further: nearly all actives have a fitted effect of over 15% in size
Chain of Androgen receptor (Homo sapiens) (P10275 whole entry, looked up): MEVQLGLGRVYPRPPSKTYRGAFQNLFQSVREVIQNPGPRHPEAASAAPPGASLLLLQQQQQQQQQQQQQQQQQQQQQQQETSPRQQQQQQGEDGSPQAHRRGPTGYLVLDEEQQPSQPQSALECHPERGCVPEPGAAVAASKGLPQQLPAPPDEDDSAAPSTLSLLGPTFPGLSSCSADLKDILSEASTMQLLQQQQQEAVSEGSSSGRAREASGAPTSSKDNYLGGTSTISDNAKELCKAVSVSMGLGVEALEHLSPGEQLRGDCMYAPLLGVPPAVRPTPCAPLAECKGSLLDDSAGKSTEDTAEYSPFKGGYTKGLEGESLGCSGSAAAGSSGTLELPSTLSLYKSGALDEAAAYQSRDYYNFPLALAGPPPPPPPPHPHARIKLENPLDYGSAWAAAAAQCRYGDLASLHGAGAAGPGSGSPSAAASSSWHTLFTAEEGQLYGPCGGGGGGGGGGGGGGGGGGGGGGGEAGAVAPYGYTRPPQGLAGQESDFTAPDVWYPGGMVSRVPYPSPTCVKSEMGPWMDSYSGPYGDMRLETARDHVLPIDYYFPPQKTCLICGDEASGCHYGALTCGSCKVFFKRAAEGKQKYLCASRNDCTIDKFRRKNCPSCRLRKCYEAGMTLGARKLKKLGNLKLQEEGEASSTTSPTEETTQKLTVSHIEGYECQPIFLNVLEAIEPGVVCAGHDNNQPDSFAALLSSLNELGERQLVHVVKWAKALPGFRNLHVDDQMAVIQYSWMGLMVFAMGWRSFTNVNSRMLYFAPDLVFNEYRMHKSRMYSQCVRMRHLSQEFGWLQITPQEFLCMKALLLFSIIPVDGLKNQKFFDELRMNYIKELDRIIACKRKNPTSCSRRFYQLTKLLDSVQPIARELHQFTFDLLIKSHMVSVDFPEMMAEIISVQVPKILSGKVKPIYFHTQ
Method in brief: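 Agonist-mode confirmation run against 3.0 uM final nilutamide: compounds titrated at 15 concentrations onto MDA-kb2 MMTV-luciferase reporter cells. Luminescence measured with ONE-Glo following 16 hr incubation, 37C, 0% CO2.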

[5] = qHTS assay to identify small molecule agonists or antagonists of the thyroid stimulating hormone receptor (TSHR) signaling pathway - wild type cell line counter screen (AID 1259384)
Method in brief: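 Wild-type Hek293 cells, 800/well, 18 h at 37C, then compound with Ro20-1724 for 30 min RT. cAMP by HTRF (cAMP-d2/anti-cAMP cryptate), 1 h RT, fluorescence read. 15 concentrations, triplicates.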

[6] = target: Thyrotropin receptor (Homo sapiens) (UniProt P16473); experiment: qHTS assay to identify small molecule antagonists of the thyroid stimulating hormone receptor (TSHR) signaling pathway (AID 1259385); further: nearly all actives have a fitted effect of over 20% in size
Chain of Thyrotropin receptor (Homo sapiens) (P16473 whole entry, looked up): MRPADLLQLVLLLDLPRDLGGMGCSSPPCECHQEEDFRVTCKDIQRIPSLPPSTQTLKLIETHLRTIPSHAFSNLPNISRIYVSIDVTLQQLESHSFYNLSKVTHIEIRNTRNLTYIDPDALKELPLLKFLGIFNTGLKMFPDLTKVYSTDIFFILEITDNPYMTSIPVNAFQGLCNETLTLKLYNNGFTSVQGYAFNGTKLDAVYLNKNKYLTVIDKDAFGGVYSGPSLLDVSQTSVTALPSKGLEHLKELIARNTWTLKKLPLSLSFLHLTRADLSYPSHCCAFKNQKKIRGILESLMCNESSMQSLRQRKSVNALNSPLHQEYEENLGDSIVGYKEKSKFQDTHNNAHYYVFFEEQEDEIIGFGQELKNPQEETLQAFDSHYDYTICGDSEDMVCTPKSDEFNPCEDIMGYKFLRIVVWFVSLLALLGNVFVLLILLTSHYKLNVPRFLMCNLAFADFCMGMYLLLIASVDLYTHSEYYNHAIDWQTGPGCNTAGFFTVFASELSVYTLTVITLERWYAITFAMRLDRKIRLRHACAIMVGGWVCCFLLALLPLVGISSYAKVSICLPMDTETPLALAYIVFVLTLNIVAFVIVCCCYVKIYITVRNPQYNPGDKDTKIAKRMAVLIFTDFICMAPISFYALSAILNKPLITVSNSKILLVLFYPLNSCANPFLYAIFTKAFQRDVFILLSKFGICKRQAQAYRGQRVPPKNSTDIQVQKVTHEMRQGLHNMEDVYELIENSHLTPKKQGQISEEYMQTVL
Method in brief: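 TSHR-HEK293 cells (800/well) plated 18 h, then compounds with Ro20-1724 and TSH at 1.5 ng/mL final, 30 min at room temperature. cAMP quantified by HTRF (cAMP-d2/anti-cAMP-cryptate, 1 h); 15 concentrations in triplicate.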

[7] = target: Estrogen receptor beta (Homo sapiens) (UniProt Q92731); experiment: qHTS assay to identify small molecule antagonists of the estrogen receptor beta (ER-beta) signaling pathway (AID 1259378; active means well fitted inhibition curve with a large enough effect in the signal ratio in the repeat runs, not every such curve was filed as active; the % refers to the signal ratio; further: potency means the concentration at half of the fitted maximal effect)
Chain of Estrogen receptor beta (Homo sapiens) (Q92731 whole entry, looked up): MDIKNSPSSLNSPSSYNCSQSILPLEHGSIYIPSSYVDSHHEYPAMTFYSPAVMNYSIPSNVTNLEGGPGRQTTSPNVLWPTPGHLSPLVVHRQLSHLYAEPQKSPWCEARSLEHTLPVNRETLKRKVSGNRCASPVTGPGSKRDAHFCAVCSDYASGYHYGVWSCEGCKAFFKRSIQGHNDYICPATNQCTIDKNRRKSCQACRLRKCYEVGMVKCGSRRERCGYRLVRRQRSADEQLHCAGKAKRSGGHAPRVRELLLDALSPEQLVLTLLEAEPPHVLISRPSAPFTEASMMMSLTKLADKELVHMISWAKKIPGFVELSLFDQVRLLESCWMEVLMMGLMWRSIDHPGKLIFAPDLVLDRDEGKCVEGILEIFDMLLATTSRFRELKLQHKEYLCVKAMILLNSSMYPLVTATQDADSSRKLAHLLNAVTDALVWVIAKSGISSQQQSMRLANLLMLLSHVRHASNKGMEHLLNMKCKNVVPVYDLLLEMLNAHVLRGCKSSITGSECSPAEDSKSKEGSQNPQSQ
Method in brief: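 ER-beta-UAS-bla HEK293T cells in 2% charcoal-stripped FBS medium treated with compound plus 1nM final 17-beta-estradiol for 16 hr at 37C. Beta-lactamase reporter read by FRET substrate fluorescence after 2 hours at room temperature.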

[8] = qHTS assay to identify small molecule antagonists of the estrogen receptor beta (ER-beta) signaling pathway - cell viability counter screen (AID 1259382; active means well fitted curve in the direction sought with a large enough effect in the repeat runs; an effect the other way counts as inactive or inconclusive; further: nearly all actives have a fitted effect of over 55% in size; further: potency means the concentration at half of the fitted maximal effect)
Method in brief: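 Cytotoxicity was measured in the same wells by CellTiter-Glo luminescence after 30 min at room temperature. Cells were ER-beta-bla HEK293T in charcoal-stripped serum, given compound together with 1 nM E2 and incubated 16 h at 37C.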

[9] = target: Estrogen receptor (Homo sapiens) (UniProt P03372); experiment: qHTS assay to identify small molecule agonists of the estrogen receptor alpha (ER-alpha) signaling pathway in the presence of an antagonist (AID 1259383); further: top concentration of the series differs between compounds; nearly all actives have a fitted effect of over 15% in size
Chain of Estrogen receptor (Homo sapiens) (P03372 whole entry, looked up): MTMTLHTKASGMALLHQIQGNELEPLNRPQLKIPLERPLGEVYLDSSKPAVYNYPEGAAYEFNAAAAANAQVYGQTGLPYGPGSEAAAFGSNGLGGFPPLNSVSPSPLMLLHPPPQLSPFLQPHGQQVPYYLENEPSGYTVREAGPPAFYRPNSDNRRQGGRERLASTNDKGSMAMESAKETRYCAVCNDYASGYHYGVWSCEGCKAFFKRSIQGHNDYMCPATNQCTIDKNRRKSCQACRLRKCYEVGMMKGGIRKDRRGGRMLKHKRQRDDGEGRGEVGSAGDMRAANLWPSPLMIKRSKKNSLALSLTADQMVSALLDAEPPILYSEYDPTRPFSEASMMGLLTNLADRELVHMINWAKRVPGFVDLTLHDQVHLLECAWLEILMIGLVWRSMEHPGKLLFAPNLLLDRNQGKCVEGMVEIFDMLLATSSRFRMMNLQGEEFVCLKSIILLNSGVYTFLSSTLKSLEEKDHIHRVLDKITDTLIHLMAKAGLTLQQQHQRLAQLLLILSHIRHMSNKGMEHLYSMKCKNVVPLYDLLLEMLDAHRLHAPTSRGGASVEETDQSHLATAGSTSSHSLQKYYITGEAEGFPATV
Method in brief: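 Agonist-mode confirmation run in the presence of 10.0nM (final) ICI-182,780 antagonist. The reporter was ERE-driven luciferase in VM7Luc4E2 cells, grown in charcoal-stripped serum. Cells were exposed to 15-concentration compound series for 22hr, then ONE-Glo luminescence was read.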

[10] = target: Estrogen receptor beta (Homo sapiens) (UniProt Q92731); experiment: qHTS assay to identify small molecule agonists of the estrogen receptor beta (ER-beta) signaling pathway (AID 1259377; active means well fitted activation curve with a large enough effect in the signal ratio in the repeat runs, not every such curve was filed as active; the % refers to the signal ratio)
Method in brief: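 qHTS in ER-beta-UAS-bla HEK293T cells: 6 hr settling, then 16 hr compound at 37C, then LiveBLAzer substrate 2 h at RT before fluorescence reading.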

Measured: Potency

CC1(C)COP(Oc2ccccc2)OC1
inactive: [1] | [2] | [3] | [4] | [5] | [6]

CCCCC(=O)Cl
inactive: [1] | [7] | [2] | [3] | [8] | [5] | [6]

Oc1c(Cl)cccc1Cl
inactive: [1] | [7] | [2] | [3] | [5] | [6]

CCN(Cc1ccc(Cl)nc1)/C(=C/[N+](=O)[O-])NC
inactive: [1] | [7] | [2] | [3] | [5] | [6]

CC1=NNC(=O)N(/N=C/c2cccnc2)C1
inactive: [1] | [7] | [2] | [3] | [8] | [5] | [6]

[Cl][Sn]([Cl])([Cl])[Cl]
inactive: [1] | [2] | [3] | [8] | [9]

CN/C(=N\[N+](=O)[O-])NCC1CCOC1 (configuration not stated)
inactive: [1] | [7] | [2] | [3] | [8] | [5] | [6]

CC(=O)C(Cl)Cl
inactive: [1] | [2] | [3] | [8] | [9] | [5] | [6]

O=C1CN2CCOC2(c2ccccc2Cl)c2cc(Cl)ccc2N1 (configuration not stated)
inactive: [1] | [2] | [3] | [9] | [5] | [6]

N#CC(CCc1ccc(Cl)cc1)(Cn1cncn1)c1ccccc1 (configuration not stated)
active: [7] 30.6 µM | [2] 48.6 µM | [3] 68.6 µM | [8] 48.6 µM
inactive: [10] | [4] | [5]

ClCCCN1CCN(c2cccc(Cl)c2)CC1
inactive: [1] | [2] | [3] | [9] | [5] | [6]

CC1CCC(=O)O1 (configuration not stated)
inactive: [1] | [2] | [3] | [8] | [5] | [6]

CCOP(=S)(OCC)Oc1nc(Cl)n(C(C)C)n1
inactive: [1] | [2] | [3] | [9] | [5]

NC(=O)O
inactive: [1] | [2] | [3] | [8] | [5] | [6]

CC(C)[N+](=O)[O-]
inactive: [1] | [2] | [3] | [8] | [5] | [6]

CNC(=O)N(C)c1nc2ccccc2s1
inactive: [1] | [2] | [5] | [6]

CC(C)NCC(O)c1ccc(N)c(C#N)c1 (configuration not stated)
inactive: [1] | [2] | [3] | [8] | [9] | [6]

Nc1c(Br)cc([N+](=O)[O-])cc1[N+](=O)[O-]
inactive: [4] | [8] | [9] | [5] | [6]
active: [1] 31 µM

O=C(CCN1CC1)OCC(CO)(COC(=O)CCN1CC1)COC(=O)CCN1CC1
inactive: [1] | [2] | [3] | [8] | [5] | [6]

Nc1cc(Cl)ccc1O
active: [1] 1.67 µM
inactive: [2] | [5] | [6]

C=C(C)[C@@H]1CC=C(C=O)CC1
inactive: [1] | [2] | [3] | [5] | [6]

Cc1ncc(CNC(=O)N(CCCl)N=O)c(N)n1
inactive: [1] | [2] | [3] | [8] | [9] | [5] | [6]

CCS(=O)(=O)CCSP(=O)(OC)OC
inactive: [1] | [2] | [3] | [8] | [5] | [6]

CCCSP(=S)(OCC)Oc1ccc(Cl)cc1Cl (configuration not stated)
inactive: [1] | [2] | [3] | [8] | [5]

CC(CCc1ccccc1)NC(C)C(O)c1ccc(O)cc1 (configuration not stated)
inactive: [1] | [2] | [8] | [9] | [5] | [6]

C=CCC1=C(C)[C@@H](OC(=O)[C@@H]2[C@@H](C=C(C)C)C2(C)C)CC1=O
inactive: [1] | [9] | [5]
active: [2] 48.6 µM

CNC(=O)Oc1cccc(C(C)C)c1
inactive: [1] | [2] | [3] | [5] | [6]

Reference: PubChem BioAssay (Tox21)
